HCV inh: HCV inhibition | Huh7.5.1 HCVcc-Cre infection, luciferase reporter, 44 h | Potency, µM (top dose mostly 41.8 µM), for the others: at the highest dose activity change, negative = inhibition, most hits filed as inhibitors | AID 651820 | actives 3.4% (n = 340,000); also: potency is read from the fitted curve at half-maximal effect
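Antiviral activity was scored by luciferase reporter output from cells infected with HCVcc-Cre (~0.5 moi) in presence of compound, 44 h infection period, cells seeded 1,000/well 4 h prior.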
Pf growth 96h: inhibits malaria parasite growth, 96 h; P. falciparum luciferase reporter growth, 96 h; Potency, µM (titrated, usually from 28.7 µM), inactives show at the top dose activity change, negative = inhibition, most hits filed as inhibitors; actives 6.9% (n = 320,000); AID 504834; also: potency is read from the fitted curve at half-maximal effect
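Parasite growth measured via integrated firefly luciferase reporter in P. falciparum. Infected erythrocytes at 2% hematocrit, 0.05% parasitemia final were treated 96 hours at 37 C under 5% CO2, and luminescence was read.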
MARV entry inh: Marburg virus entry inhibition. Marburg virus pseudotyped entry inhibition, cell reporter. Potency, µM (titrated, usually from 37.8 µM), for the others: at the highest dose activity change, negative = inhibition, most hits filed as inhibitors. actives 1.8% (n = 300,000). AID 540276; calls by dose curve; tested in HEK293 cells; also: potency is read from the fitted curve at half-maximal effect
HCMV antiviral: blocks human cytomegalovirus replication | activity change, negative = inhibition, % at 57.5 µM | HFF cells, HCMV-luciferase reporter, 72 h; hits give low values | AID 1259415 | actives 4.5% (n = 410,000); in the data active = activity change below about -60%; inconclusive = no clear call, values can overlap the other calls; inactive = above about -39%
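Steps: HFFs plated, 16 h 37C; compounds added; HCMV-luciferase added to MOI 1 PFU/cell; 72 h 37C; OneGlo reagent, 5 min room temperature; luminescence read, normalized to controls.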
Lassa entry inh: blocks Lassa virus binding to or entry into cells. Lassa virus pseudotype entry inhibition, cell reporter. Potency, µM (highest dose often 37.9 µM), without a hit: top-dose activity change, negative = inhibition, usual class: inhibitors. actives 1.2% (n = 300,000). AID 540256; calls by dose curve; tested in HEK293 cells; also: potency is read from the fitted curve at half-maximal effect; nearly all actives have a fitted effect of over 50% in size
Pf growth 48h: P. falciparum growth inhibition at 48 hours (one generation); actives 5.9% (n = 310,000); Potency, µM (series often up to 28.7 µM), without a hit: at the highest dose activity change, negative = inhibition, hits mostly inhibitors; P. falciparum luciferase growth in erythrocytes, 48 h; AID 504832; also: potency is read from the fitted curve at half-maximal effect
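Erythrocytes infected with P. falciparum carrying an integrated firefly luciferase reporter (2% hematocrit, 0.1% parasitemia final) were exposed to compounds in RPMI 1640 with 0.5% Albumax at 37 C, 5% CO2. Growth inhibition was scored as reduced luminescence.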
* = called active by the depositor; ? = inconclusive; . = no result given; ! = not active in a repeat; [ ] = dose if it differs, or a comment. Rows were chosen to be rich in hits. Some 14% of all compounds tested hit in one or more screens of this group. Unless noted, calls follow the shape of the dose curve; as a rule, active = well fitted inhibition curve with a large enough effect; inconclusive = small, poorly fitted or top-dose-only effect, or another doubt; inactive = no such curve, though single readings can be large or run the other way. % is scaled to controls: 0 for no effect and ±100 for the full control effect.

SMILES	HCV inh	Pf growth 96h	MARV entry inh	HCMV antiviral	Lassa entry inh	Pf growth 48h
CCn1c2ccccc2c2cc(/C=N/NC(=O)c3ccc(O)cc3)ccc21	18µM*	13%	7.1µM*	-38	5µM*	?
COc1ccc(C(=O)NNC(=S)NC(=O)c2ccc(OC)cc2)cc1	-14%	9.3µM*	.	-92*	.	-9%
CC(C)CC1c2[nH]c3ccccc3c2CCN1C(=O)CCC(=O)N(C)C (stereo not drawn)	3%	6.6µM*	15%[46.1 µM]	47	7%	1%
CCN(CC)c1ccc(NC(=O)c2ccc3c(c2)OCO3)c(C)c1	11µM*	131%	-23%[46.1 µM]	-19	-22%[46.1 µM]	4%
CC(=O)Nc1cc([As](=O)(O)O)ccc1O	1%[8.37 µM]	11µM*	1%	-10	-2%	?
CC1(C(=O)NS(=O)(=O)c2cccs2)CCN1C(=O)CC(c1ccccc1)c1ccccc1 (stereo not drawn)	.	.	.	7	.	.
COc1ccc(-n2nc(C(=O)N3CCN(c4ccccc4OC)CC3)c3c4ccccc4n(C)c3c2=O)cc1	.	.	-2%[46.1 µM]	21	2%[46.1 µM]	.
O=C(CCNC(=O)c1ccccc1Cl)Nc1nc(-c2ccc3ccccc3c2)cs1	?	?	?	?	0%	?
CCOc1ccc(-c2n[nH]c(=S)c3ccccc23)cc1	-13%	1.7µM*	-2%[46.1 µM]	-39	-17%[46.1 µM]	?
COC(=O)c1c(C(=O)OC)c(-c2ccc(Cl)cc2)n2c1CS(=O)(=O)C2	2%	?	3%[46.1 µM]	-26	-16%	1.5µM*
COc1ccccc1-n1c(=O)c2c3c(sc2n(Cc2ccccc2F)c1=O)CN(C(C)=O)CC3	.	.	.	24	5%[46.1 µM]	.
Cc1cc(Oc2ccc(C(C)(C)C)cc2)nc(N2CCOCC2)n1	19%	10µM*	-23%	3	5µM*	.
CC(C)(C)c1ccc(C(=O)NC2=NC(c3cccc(F)c3)CC(=O)N2)cc1 (stereo not drawn)	.	.	?	-18	22%[46.1 µM]	.
CCOc1ccc(CNC(=O)CCC(=O)N2CC3CCCN3c3ccccc32)cc1 (stereo not drawn)	.	.	.	13	15%[46.1 µM]	.
Cc1ccc(-c2ccc(/C=N\NC(=O)c3cc4c(ccc5ccccc54)o3)o2)cc1[N+](=O)[O-]	?	2.9µM*	-8%	-95*	?	?
CCCOc1cccc(C(=O)NCCNC(=O)c2ccco2)c1	11%	9%	4%[46.1 µM]	-15	?	-7%
COc1cccc(CNC(=O)C(NS(=O)(=O)c2ccc3c(c2)oc(=O)n3C)C(C)C)c1 (stereo not drawn)	.	.	1%[46.1 µM]	0	9%[46.1 µM]	.
CC[n+]1ccccc1/C=C/c1ccc(N(C)C)cc1	4.5µM*	-16%	.	-86*	.	2.9µM*
CCOCCN1CCN(C2c3ccccc3CSc3ccccc32)CC1 (stereo not drawn)	22µM*	.	13µM*	?	?	.
COc1ccccc1NC(=O)CC(c1ccc(OC(C)C)cc1)c1ccccc1OC (stereo not drawn)	11µM*	?	?	?	-25%	-20%
COC(=O)c1[nH]c2ccccc2c1Sc1ccccc1	-2%	-14%	.	?	.	-11%
COc1cccc(C2N(c3ccc(Cl)cc3)C(=O)C3CCCN32)c1 (stereo not drawn)	-3%	5.2µM*	.	24	.	-3%
CN(C)C(CNS(=O)(=O)c1ccc(Cl)cc1F)c1ccco1 (stereo not drawn)	5%	.	18%	-30	3%	.
Cc1ccc(S(=O)(=O)N(C)c2ccc(C(=O)Nc3ccc(C)cn3)cc2)cc1	5µM*	?	?	-37	?	12µM*
CC1COc2c3ccccc3nn21 (stereo not drawn)	.	.	.	6	.	.
SMILES	HCV inh	Pf growth 96h	MARV entry inh	HCMV antiviral	Lassa entry inh	Pf growth 48h
COC(=O)c1c(C)[nH]c(O)c1C=Nc1ccc(C(C)C)cc1	-16%	38%	-12%	148	-2%	-23%
O=C(c1ccc2c3c(cccc13)CC2)C1CCCN(Cc2ccncc2)C1 (stereo not drawn)	?	?	.	-69*	.	0%
O=C(NCCNC(=O)c1ccccc1F)c1ccccn1	11%	22%	9%[46.1 µM]	8	-1%[46.1 µM]	44%
O=C(CCN1C(=O)c2ccccc2C1=O)c1ccccc1	.	.	.	15	.	.
Cc1onc(-c2c(F)cccc2Cl)c1C(=O)OCC(=O)Nc1cccc(S(=O)(=O)N(C)C)c1	?	.	16µM*	-70*	?	.
COc1ccc(NC(=O)C2CCN(S(=O)(=O)c3ccc(N4CCCC4=O)cc3)CC2)c(OC)c1	4%	?	12%[46.1 µM]	-28	-11%[46.1 µM]	?
COc1cc(/C=N/NC(=O)c2ccoc2C)cc(OC)c1OC	-10%	.	5%	164	5%	.
COc1cc(OC)cc(-c2c(C#Cc3ccsc3)c3cc(Br)ccc3n2C)c1	-1%	?	.	-19	.	?
O=C(CCCc1c[nH]c2ccccc12)N1CCN(S(=O)(=O)c2cccs2)CC1	13µM*	?	-27%	-7	-28%	?
Cn1cc(NC(=O)c2cc(NC(=O)c3cc(NC=O)cn3C)cn2C)cc1C(=O)NCCC(=N)N	.	?	-5%	.	.	3.4µM*!
CN(Cc1ccco1)C(=O)CSc1nc(C2CC2)n(-c2ccccc2)n1	-15%	5%	?	-21	4%	-13%
C=CCn1c(N)c(C(=O)NCC2CCCO2)sc1=S (stereo not drawn)	1%	28%	-2%	-62*	18%	10%
O=C(NCc1ccccc1Cl)c1ccc(Nc2nc3ccccc3n3nnnc23)cc1	.	.	6%[46.1 µM]	-14	27%[46.1 µM]	.
CCCc1nnc(-c2ccc(OC)cc2)o1	3%	102%	?	25	7%	38%
Cn1cc(Br)cc1-c1ncc(Cc2c[nH]c(N)[n+]2C)o1	.	.	.	-20	.	.
Nn1c(SCC(=O)N2CCCc3ccccc32)nnc1-c1ccc(Cl)cc1	2%	12µM*	2%[46.1 µM]	-22	-7%	0%
CC(=O)N1CCN(CCS(=O)(=O)c2ccc(Br)cc2)CC1	19%	2%	-6%	-23	7%	-8%
Cc1ccc(-c2nnc(Nc3ccc(Br)cc3)c3ccccc23)cc1S(=O)(=O)N1CCN(C)CC1	.	.	.	-40	11µM*	.
COc1ccc(C2CC(c3cccs3)=NN2C(=O)CSC2=NN3CCCC(=O)N=C3S2)cc1 (stereo not drawn)	-11%	2.6µM*	.	8	.	10µM*
O=C(/C=C/c1ccco1)NC(=S)Nc1ccccc1N1CCCC1	-23%	43%	?	8	0%	2.6µM*
CC[C@H]1OC(c2ccccc2)[C@H](C)[C@H]2O[C@@H]2[C@@H]1C(=O)OC (stereo partly drawn)	.	.	-5%[14.2 µM]	.	.	.

Screening results: PubChem BioAssay, National Center for Advancing Translational Sciences (NCATS)
